Results on 17 molecules are retold here after PubChem BioAssay (NCATS).

The source made the active and inactive calls. The call rests on the fitted dose curve; in most records, active means well fitted curve in the direction sought with a large enough effect; inconclusive means small, poorly fitted or top-dose-only effect, or effect the other way, or another doubt; inactive means no such curve, though single readings can be large or run the other way.

The assay is described as follows: qHTS of Nrf2 Activators: LOPAC Validation (AID 624149). Further: 0% is about no effect. As to conditions: Nrf2/ARE reporter cell assay; series mostly up to 46.1 µM; activation: at the top concentration. Put shortly:
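ARE reporter activation measured in AREc32 firefly luciferase cells after 24 hr compound exposure; Steady-Glo luminescence.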
For orientation: qHTS replaces the single test concentration by a dilution series.
As to `CCN(c1nc(N)c(C(=O)N=C(N)N)nc1Cl)C(C)C`, the “activation” value is -1.57% (inactive).
For the molecule `O=C1Nc2ccc(I)cc2/C1=C/c1cc(Br)c(O)c(Br)c1`, the “activation” value is 24.5% (inactive).
Regarding `COc1cc(N)c(Cl)cc1C(=O)OCCN1CCCCC1`, the “activation” value is -0.803% (inactive).
The figure for `CC[n+]1c(/C=C/C=C2/N(C)c3ccccc3C2(C)C)sc2ccccc21` is -1.74% (inactive); for `CCCCCCCC/C=C\CCCCCCCC(=O)NCCc1ccc(O)c(O)c1` it is 1.81% (inactive); for `CNCCc1cnc(CCC(c2ccccc2)c2ccccc2)[nH]1` it is 6.82% (inactive).
The same measure for `C[C@]12C=CC(=O)C=C1CC[C@@H]1C2=CC[C@]2(C)[C@@H](C(=O)CN3CCN(c4cc(N5CCCC5)nc(N5CCCC5)n4)CC3)CC[C@@H]12`: -1.76% (inactive); for `C[C@@H](NCCc1ccc(O)cc1)[C@@H](O)c1ccc(O)cc1`: -1.81% (inactive); for `CC(C)NCC(O)COc1ccc(CC(N)=O)cc1` (configuration not stated): -1.99% (inactive).
The same measure for `NCCNS(=O)(=O)c1cccc2c(Cl)cccc12`: 5.43% (inactive); for `O=c1onc2n1-c1cc(Br)ccc1OC2`: -2.18% (inactive).
For `OC1(c2ccc(Cl)cc2)CCN(Cc2c[nH]c3ccccc23)CC1`, the “activation” value is -1.59% (inactive).
With `CN1CCc2cc(Cl)c(O)cc2[C@@H](c2ccccc2)C1`, the “activation” value was -2.52% (inactive).
The same measure for `C[C@H]1CC2C3CCC4=CC(=O)C=C[C@]4(C)[C@@]3(Cl)[C@@H](O)C[C@]2(C)[C@@]1(O)C(=O)CO` (some centres not stated): -1.93% (inactive); for `CCCCCCN(CCCCCC)C(=O)Cc1c(-c2ccc(F)cc2)[nH]c2ccccc12`: 1.07% (inactive).
The same measure for `CN(CC[C@@H](Oc1ccc(C(F)(F)F)cc1)c1ccccc1)CC(=O)O`: -1.9% (inactive).
The figure for `N#Cc1cc([N+](=O)[O-])c2sc(C(N)=O)[n+]([O-])c2c1` is 14.1% (inactive).
